HIV Env fusion = inhibitors of HIV-1 Env-driven cell-cell fusion, primary screen, HeLa-JRFL effector, CEM21 target cells, luciferase; AID 651610, 2012; hit rate 1.1% among 360,000; inhibition, % at 12.3 µM;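 active means mean replicate inhibition score of at least 50 and every replicate individually at or above 50; inconclusive means only one of the two criteria met; inactive means mean below 50 and not all replicates reaching 50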;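 further: 0% = plate neutral controls and 100% = maraviroc near 300 nM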
FXN GAA850 act = FXN promoter activators, primary screen, cell-based, luciferase luminescence, HEK293 lucGAA850; hit rate 0.56% among 360,000; AID 540364, 2011; activation, % at 6 µM; HEK293 lucGAA850 FXN promoter luciferase reporter, 24 h; percent of 10 µM SAHA response;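 active means activation above the average of all compounds screened plus 3 SD, cutoff fixed separately per campaign, cut at about 7.5% in these data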;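 further: 0% = DMSO wells and 100% = 10 µM SAHA wells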
EWS-Fli inh = EWS/Fli-driven NR0B1 reporter inhibitors, primary screen, A673 cells, NR0B1 luciferase, luminescence, MLPCN library | viability-normalised | inhibition, % at 12.6 µM | hit rate 0.67% among 350,000 | AID 651661, 2012;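 active means mean inhibition of at least 50% after viability correction, with every replicate also passing that limit; inconclusive means mean reaches 50% but only one of two replicates passes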;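 further: firefly luciferase signal divided by Alamar Blue viability fluorescence both relative to DMSO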
F508del corr = F508del CFTR correction, initial screen, CFBE line, single point. CFBE cells, YFP halide quenching; stimulated with forskolin plus potentiator P3; % fluorescence drop versus neutral controls. activity (quench increase), % at 7.58 µM. hit rate 0.36% among 350,000. AID 720511, 2013;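 active means mean added fluorescence quench of at least 8% versus neutral control, with both replicates also reaching 8%; inconclusive means only one of the mean or replicate conditions met; inactive means mean below 8% and not both replicates reaching 8%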;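 further: cells transiently co-express mutant CFTR-F508del with the halide-sensitive YFP; corrector assay measuring rescue of mutant channel to the surface after 24 h compound exposure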
PAX8 reporter = inhibitors of PAX8-driven TPO luciferase reporter, primary screen, RMG-I cells, single concentration; inhibition, % at 12.6 µM; SteadyGlo, 24 h; hit rate 1.2% among 360,000;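 active means mean replicate inhibition at least 60% with every replicate also reaching 60%; inconclusive means only one of the two criteria is met; inactive means mean below 60% and not all replicates reaching 60%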;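 further: luciferase light reporting Pax8 driven TPO promoter activity; plate controls were median of neutral control wells for no effect and mitoxantrone controls for full effect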
DNA binding = DNA binders by acridine orange displacement, dose response, counter-screen for EWS/Fli inhibitor project, biochemical, fluorescence polarization, cherry-pick. AID 720586, 2013. AC35, µM (highest dose often 68 µM), for inactives: at the top dose activity change, negative = DNA binding. hit rate 2% among 640. shares compounds with EWS-Fli inh. salmon sperm DNA acridine orange fluorescence polarization;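 active means fitted curve reaches a 35% signal fall AC35 below twice the sample's top valid tested dose, actives reach about 48 µM in these data; inactive means the rest, including activity in the rising direction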;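 further: lower polarization ratio signals compound binding to DNA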
* marks the source's active call; other numbers are inactive results; ? = inconclusive; . = not tested or not shown; [ ] = dose if it differs, or a comment. Sampled rows, rich in hits. Any-hit rate of the full collection: about 2.5%.

SMILES	HIV Env fusion	FXN GAA850 act	EWS-Fli inh	F508del corr	PAX8 reporter	DNA binding
N#C[C@H]1N[C@H](CO)[C@H]1c1ccc(C#Cc2ccccc2F)cc1	.	.	53*	-1	-30	4%
C[C@H](CO)N1C[C@H](C)[C@H](CN(C)Cc2ccc(C(=O)Nc3ccccc3N)cc2)Oc2ccc(N(C)C)cc2CC1=O	-154[16.7 µM]	.	67*	5	32	1%
COc1ccc(S(=O)(=O)N2CCCc3nc(-c4ccc(F)cc4)ccc32)cc1	21	.	60*	2	21	4%
OCC1OC(n2ccc3c2ncn2ncnc32)C(O)C1O (centres undefined)	55*	-6	71*	1	72*	-10%
Cc1cccc(S(=O)(=O)N2C[C@@H]3[C@H](c4ccccc42)[C@H](CO)N3C(=O)CC2CC2)c1	.	.	-8	3	-3	.
CN(C)C(=S)N=Nc1[nH]c2ccccc2c1O	-9	.	61*	-3	-78	-7%
C[C@@H]1CN([C@H](C)CO)C(=O)c2cc(NC(=O)c3ccncc3)ccc2O[C@@H](C)CCCCO[C@@H]1CN(C)C(=O)c1ccccc1	14[16.7 µM]	.	-3	-3	1	.
Cc1cc(-c2nc3cc(F)ccc3s2)ccc1N	-232	2	74*	-1	-5	-1%
CN1C(=O)c2cc(NC(=O)Cc3cccs3)ccc2OC[C@H]2O[C@@H](CC(=O)NCC3CCCCC3)CC[C@H]21	.	.	11	-5	-13	.
O=C(O)CN1C(=O)/C(=C\c2ccccc2OCc2ccc(Cl)cc2Cl)SC1=S	35	-11	59*	3	2	-6%
CC(C)[C@@H](C)NC(=O)N(C)C[C@@H]1OCc2ccccc2-c2ccccc2C(=O)N([C@H](C)CO)C[C@H]1C	-1[16.7 µM]	.	0	-1	-7	.
COCCCNc1ccn2nc(-c3ccccc3)cc2n1	63*	-4	57*	-3	10	-9%
COc1ccc2c3c(n(C)c2c1)[C@@H](CO)N(Cc1ccccc1)CC31CCN(CC2CC2)CC1	.	.	-2	0	.	.
COc1ccc(C(=O)Nc2ccc(N3CCN(Cc4ccccc4)CC3)cc2)cc1	9	1	0	1	18	.
CCc1ccc2oc(C(=O)N3CCN(c4ccccc4OC)CC3)cc(=O)c2c1	-17	-4	56*	1	20	-4%
COC(=O)C[C@H]1CC[C@H]2[C@@H](COc3ccc(NC(=O)Nc4cccc(Cl)c4)cc3C(=O)N2C)O1	3[16.7 µM]	.	60*	1	23	5%
COc1ccc2c(c1)OC[C@H]1[C@H]2N2C(=O)CN(Cc3ccc(F)cc3)C(=O)[C@@]2(C)[C@H]1c1ccccc1	48	2	8	4	3	.
CC(=O)c1ccc(N=Nc2ccc(C)cc2)cc1	-66	0	52*	.	-81	-14%
CCc1ccc(/C=C2\SC(=S)N(CCCC(=O)NCCCN3CCOCC3)C2=O)cc1	52	-13	85*	1	62*	0%
COc1ccc(C(C)=O)cc1CC1(C)C(=O)Nc2ccc(OC(F)(F)F)cc21 (centres undefined)	10	-1	-5	-1	.	.
COc1ccc(-c2cnc3c(NC=O)cc(-c4ccccc4OC)cn23)cc1OC	-180	-3	58*	3	100*	-5%
N=c1c2c(-c3ccccc3)c(-c3ccccc3)n(Cc3ccco3)c2ncn1CCCn1ccnc1	25	-9	14	.	30	.
COc1ccc(-c2cn(-c3ccc(OC)cc3)c3[n+]2-c2ccccc2CC3)cc1	29	-4	74*	.	92*	-5%
O=C(CN1CCN(Cc2ccc(Cl)cc2)C1=O)NCCCN1CCOCC1	5	-11	-8	-1	13	.
Cc1ccc(C(=O)Nc2ccc3c(c2)OCO3)cc1S(=O)(=O)N1CCCC1	.	4	.	.	.	.
SMILES	HIV Env fusion	FXN GAA850 act	EWS-Fli inh	F508del corr	PAX8 reporter	DNA binding
Cc1ccc(S(=O)(=O)Nc2ccc3c(c2)C(=O)N([C@@H](C)CO)C[C@@H](C)[C@H](CN(C)Cc2ccc(C(F)(F)F)cc2)OCCCC[C@H](C)O3)cc1	-6[16.7 µM]	.	69*	2	106*	-21%
Cc1nc(N)nc(N)c1/C=C/C(C)(C)c1ccc(Cl)cc1	30	-9	59*	0	68*	-6%
C[C@H]1CN([C@@H](C)CO)C(=O)Cc2cc(NC(=O)Cc3cn(C)c4ccccc34)ccc2O[C@H]1CN(C)C(=O)Nc1ccccc1	-1[16.7 µM]	.	-5	3	14	.
O=c1[nH]c2ccccc2nc1/C=C/c1ccccc1	-53	3	-75	-1	-124	.
C[C@@H]1CN([C@@H](C)CO)C(=O)c2cc(C#Cc3ccccc3F)cnc2O[C@H]1CN(C)C(=O)Cc1ccccc1	9[16.7 µM]	.	15	1	.	.
CCOc1ccc(/C=C2\CCc3ccccc3C2=O)cc1	5	1	70*	2	-24	-7%
COc1ccc(/C=C/C(=O)NCCc2ccc(OC)c(OC)c2)cc1	-7	-1	.	.	-5	.
COC(=O)C[C@@H]1C[C@@H]2c3cc(NC(=O)CC4CC4)ccc3O[C@@H]2[C@@H](CO)O1	4[16.7 µM]	.	5	1	11	.
COc1ccc(N=C2C(=O)Nc3ccc(C)c(Br)c32)cc1	-152	1	70*	1	0	-8%
Cc1cc(C)cc(C(=O)NC(=S)Nc2ccc(Cc3ccncc3)cc2)c1	-19	-1	66*	.	8	-4%
Cc1noc(C)c1NC(=O)Nc1ccc2c(c1)CC(=O)N([C@H](C)CO)C[C@H](C)[C@H](CN(C)S(=O)(=O)c1ccc(F)cc1)O2	-17[16.7 µM]	.	-13	0	-45	.
COC(=O)C[C@H]1CC[C@@H]2[C@H](COc3ccc(NC(=O)Nc4cccc(F)c4)cc3C(=O)N2C)O1	.	.	1	2	2	.
O=C(NC1CCCC1)C(c1ccccc1)n1c(CSCCOc2ccccc2)nc2ccccc21 (centres undefined)	?	.	60*	3	-11	2%
COc1cc(C(c2c(C)[nH][nH]c2=O)c2c(C)[nH][nH]c2=O)ccc1OC(C)C	4	0	78*	.	-7	-16%
O=C(NCC[C@@H]1CC[C@@H](NC(=O)c2cccnc2)[C@H](CO)O1)Nc1ccc(F)cc1	2[16.7 µM]	.	-11	1	-9	.
CC(C)=CCC/C(C)=C/CN1C(=O)N(c2ccc(F)cc2)[C@H]2C[C@@H](c3ccccc3)[C@@H](C)[C@@H](C(=O)N3CCOCC3)C[C@H]21	76*	.	52*	-1	101*	3%

Compound activity (PubChem)
